Here are results for 38 molecules from PubChem BioAssay (NCATS).

Each structure is given as a SMILES string. Results filed as inconclusive are left out. Entries that show only a call come without a potency. The source made the active and inactive calls. Calls come from the whole dose curve.

The nature of the test: Primary qHTS for inhibitors of SARS-S pseudo-typed particle cell entry (AID 1479145). Note: nearly all actives have a fitted effect of over 45% in size. The following applies: SARS-S pseudotyped particle cell entry, luciferase reporter; series mostly up to 57.1 µM.
On to `CCO[C@@H]1O[C@H](C(COCc2ccccc2)OCc2ccccc2)[C@H](OCc2ccccc2)[C@H]1O` (stereo partly drawn), for which the Potency entry was “inactive”.
As for `CCOC(=O)NNc1nncc2ccccc12`, the Potency entry is “inactive”.
Still for that read-out and setting: the entry for `CN(C)[C@@H]1C(=O)C(C(=O)NCN2CCCC2)=C(O)[C@@]2(O)C(=O)C3=C(O)c4c(O)cccc4[C@@](C)(O)C3C[C@@H]12` (stereo partly drawn) is “inactive”; for `CCNC(=O)NCCCOc1cccc(CN2CCCCC2)c1` it is “inactive”.
In the case of `CCN(CC)C(=O)C1CN2CCc3cc(OC)c(OC)cc3C2CC1OC(C)=O` (stereo not drawn), the Potency entry is “inactive”.
The same measure, in the same setting: the entry for `CC1(C)[C@@H]2CC[C@@]1(C)C(=O)C2` is “inactive”; for `CC(=O)N[C@H]1[C@H]([C@H](O)[C@H](O)CO)OC(C(=O)O)=C[C@@H]1N=C(N)N` it is “inactive”; for `N[C@H]1CN(c2c(F)cc3c(=O)c(C(=O)O)cn(C4C[C@@H]4F)c3c2Cl)CC12CC2` (stereo partly drawn) it is “inactive”.
Take `C[C@@H]1CCN(C(=O)[C@H](CCCN=C(N)N)NS(=O)(=O)c2cccc3c2NC[C@H](C)C3)[C@@H](C(=O)O)C1`: the Potency entry is “inactive”.
As to `Cc1cccc(N(C)C(=S)Oc2ccc3c(c2)C2CCC3C2)c1` (stereo not drawn), the Potency result was “inactive”.
As for `OC[C@H]1O[C@@H](O[C@@H]2[C@@H](CO)O[C@](O)(CO)[C@H]2O)[C@H](O)[C@@H](O)[C@H]1O`, the Potency entry is “inactive”.
On to `Nc1ccc(N=Nc2ccccc2)c(N)n1`, for which the Potency entry was “inactive”.
`CC1(C)OC[C@@H](COC(=O)CCc2ccc(OC[C@@H](O)CNCCNC(=O)N3CCOCC3)cc2)O1`: the Potency result was “inactive”.
`C[C@@H]1C[C@H]2[C@@H]3CCC4=CC(=O)C=C[C@]4(C)[C@@]3(Cl)[C@@H](O)C[C@]2(C)[C@@]1(OC(=O)c1ccco1)C(=O)CCl`: the Potency entry was “inactive”.
Still for that read-out and setting: the entry for `C/C(=N/NC(=O)c1ccncc1)C(=O)O` is “inactive”; for `CCCCCOc1ccc(C2SC(=O)NC2=O)cc1OCC` (stereo not drawn) it is “inactive”.
With `CC1(C)[C@H](C(=O)O)N2C(=O)C[C@H]2S1(=O)=O`, the Potency entry was “inactive”.
On the same count and under the same terms, the result for `N[C@H](C(=O)O)[C@@H](O)c1ccc(O)c(O)c1` reads “inactive”; that for `O=C(O)c1ccc(OCCCOc2ccc(C(=O)O)cc2)cc1`, “inactive”.
Consider `C=CCOc1ccccc1OCC(O)CNC(C)C` (stereo not drawn), for which the Potency result was “inactive”.
Consider `CCC1Nc2cc(Cl)c(S(N)(=O)=O)cc2S(=O)(=O)N1` (stereo not drawn), for which the Potency result was “inactive”.
Consider `CCCc1ncc(C[n+]2ccccc2C)c(N)n1`, for which the Potency entry is “inactive”.
The same measure, in the same setting: the entry for `COc1ccc2c(c1OC)C(=O)O[C@@H]2[C@H]1c2c(cc3c(c2OC)OCO3)CCN1C` is “inactive”.
As to `C/C(=C(\CCOP(=O)(O)O)SC(=O)c1ccccc1)N(C=O)Cc1cnc(C)nc1N`, the outcome was “inactive [at 5.34 µM]”.
In the case of `CN(Cc1ccc(C(C)(C)C)cc1)Cc1cccc2ccccc12`, the Potency entry is “inactive”.
As to `Cc1cc(C(C)(C)C)c(O)c(C)c1CC1=NCCN1`, the Potency result is “inactive”.
Regarding `O=C1c2ccccc2C(=O)C1c1ccccc1`, the Potency entry was “inactive”.
For the molecule `C[C@]12C=CC(=O)C=C1CC[C@H]1[C@@H]3C[C@@H](O)[C@](O)(C(=O)CO)[C@@]3(C)C[C@H](O)[C@@]12F`, the Potency entry is “inactive”.
On the same count and under the same terms, the entry for `O=C(CCCCCCCCC#CI)Oc1ccccc1` is “inactive”.
Same read-out and setting: the entry for `O=c1ccc2ccccc2o1` is “inactive”; for `Cc1ccc(C(=O)Oc2ccc(C(O)CNC(C)(C)C)cc2OC(=O)c2ccc(C)cc2)cc1` (stereo not drawn) it is “inactive”.
Take `CCCCC1(COC(=O)CCC(=O)O)C(=O)N(c2ccccc2)N(c2ccccc2)C1=O`: the Potency entry is “inactive”.
Still for that read-out and setting: the result for `C#C[C@]1(O)CC[C@H]2[C@@H]3CCc4cc(OC)ccc4[C@H]3CC[C@@]21C` reads “inactive”; that for `CN1[C@@H]2CC[C@H]1CC(NC(=O)n1c(=O)[nH]c3ccccc31)C2` (stereo partly drawn), “inactive”.
On to `O=C(O)C(=O)Nc1cccc(-c2nn[nH]n2)c1`, for which the Potency entry is “inactive”.
Still for that read-out and setting: the entry for `c1ccc2[nH]c(-c3cscn3)nc2c1` is “inactive”; for `CCOc1c(N2CCOCC2)cnn(C)c1=O` it is “inactive”; for `COc1cc(NS(=O)(=O)c2ccc(N)cc2)nc(OC)n1` it is “inactive”.
